Laboratory results published in PubChem BioAssay AID1159580 (chemical genetic matrix, 2015).
The campaign covered roughly 5,500 compounds. About 2,000 (36%) were called active. About 18% were inconclusive and are not listed. The list shows a part of the results. Unmarked numbers belong to inactive results. Cut-off read from the data, not from the text of the source: active = normalized growth mostly below about 0.91 (no sharp cut-off); inconclusive = no clear call, values can overlap the other calls; inactive = mostly above about 0.92.

Experiment: chemical genetic growth profiling, strain panel (AID 1159580);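 note: tested at 20 µM; growth read once vehicle control cultures reached saturation at 30 °C; 1 = growth at the plate median or of vehicle wells; lower values mean less growth of the strain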
Details: S. cerevisiae deletion strains, growth OD
[1] = locus YAL040C, strain CLN3, stronger effect = lower value
[2] = locus YER002W, strain NOP16, stronger effect = lower value
[3] = locus YNL175C, strain NOP13, stronger effect = lower value
[4] = locus YNL197C, strain WHI3, stronger effect = lower value
[5] = locus YNL224C, strain SQS1, stronger effect = lower value
[6] = locus YOR083W, strain WHI5 (second series), stronger effect = lower value

| Compound | normalized growth [1] | normalized growth (locus YDR150W, strain NUM1, stronger effect = lower value) | normalized growth (locus YDR363W, strain ESC2, stronger effect = lower value) | normalized growth [2] | normalized growth (locus YGR078C, strain PAC10, stronger effect = lower value) | normalized growth (locus YJR075W, strain HOC1, stronger effect = lower value) | normalized growth (locus YMR307W, strain GAS1, stronger effect = lower value) | normalized growth [3] | normalized growth [4] | normalized growth [5] | normalized growth (locus YNL322C, strain KRE1, stronger effect = lower value) | normalized growth [6] | normalized growth (locus YPL055C, strain LGE1, stronger effect = lower value) |
| --- | --- | --- | --- | --- | --- | --- | --- | --- | --- | --- | --- | --- | --- |
| C[N+](C)(C)CC(=O)O | 0.989 | 0.995 | 1.02 | 1 | 0.998 | 1.01 | 1.02 | 1.01 | 1 | 1.01 | 1 | 1.01 | – |
| CC(=O)SCC[N+](C)(C)C | 1.12 [resistant] (active) | – | – | 1.04 | – | – | – | 1.02 | 1.02 | 0.972 | – | 0.982 | 1.01 |
